Screens: PubChem, several laboratories
TRPM1 prom inh – inhibitors of MITF-driven TRPM1 promoter in melanoma cells | SK-MEL-5 TRPM1 promoter luciferase, 24 h | inhibition, % at 12.5 µM | actives 0.83% (n = 330,000) | AID 488899;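 active = mean inhibition across replicates of 60% or more, whatever share of single replicates reaches that level; inconclusive = some that reach 60%, reason not given; inactive = mean inhibition across replicates below 60%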
TWEAK-Fn14 inh – blocks TWEAK-Fn14 interaction in a reporter cell assay; actives 2% (n = 360,000); TWEAK-stimulated Fn14 reporter cells, luciferase luminescence, 8 h; inhibition, % at 10 µM; in the data active = inhibition above about 50%
Shn3 3UTR inh – reduces Shn3 3'UTR luciferase signal in osteoblasts; Clone20 osteoblast Shn3 3'UTR firefly luciferase, 24 h; inhibition, % at 12.5 µM; actives 0.52% (n = 360,000); AID 588674;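 active = mean inhibition of at least 75% with every replicate also reaching 75%; inconclusive = mean inhibition at least 75% but some replicate below; inactive = mean inhibition below 75%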
Peg3 promoter – inhibitors of Peg3 promoter | HeLa PEG-Prom luciferase reporter, luminescence, overnight | inhibition, % at 20 µM | actives 1.7% (n = 360,000);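 active = inhibition of at least 50% at 20 µM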
EBV LMP1 NFkB – reduces LMP1-driven NF-kappaB luciferase signal. inhibition, % at 12.5 µM. actives 0.69% (n = 350,000). AID 504558. LMP1-induced NF-kappaB luciferase reporter cells, luminescence; in the data active = inhibition above about 41%; inconclusive = no clear call, values can overlap the other calls
TROY NFkB inh – inhibitors of TROY-dependent NF-kB signaling | Q293 LMP1-TROYcd NF-kB luciferase reporter, 4 h | inhibition, % at 10 µM | actives 0.98% (n = 360,000) | AID 1347056;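 active = compounds whose plate-normalised and pattern-corrected inhibition of the luciferase reporter signal at the single screening dose is 50% or more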
Numbers stand for hits; 0 = inactive; ? = inconclusive; - = not tested or not shown. Rows were chosen to be rich in hits. Some 4.1% of all compounds tested hit in one or more screens of this group.

SMILES | TRPM1 prom inh | TWEAK-Fn14 inh | Shn3 3UTR inh | Peg3 promoter | EBV LMP1 NFkB | TROY NFkB inh
Clc1ccc(-n2ncc3c(NCC4CCCO4)ncnc32)cc1 (stereo not drawn) | 0 | 60 | 0 | 0 | 0 | 0
CC(C)(C)NC(=O)C(c1ccncc1)N(Cc1cccs1)C(=O)Cn1nnc(-c2cccs2)n1 (stereo not drawn) | 0 | 0 | 0 | 63 | 0 | 0
COc1cc(C(=S)N2CCOCC2)cc(OC)c1OC(=O)c1ccc(C)cc1 | 0 | 0 | 0 | 0 | 0 | 0
CCOc1ccc2nc(NC(=O)CSc3nnc(-c4ccncc4)n3CC3CCCO3)sc2c1 (stereo not drawn) | 0 | 0 | 0 | 0 | 0 | 0
CCCc1[nH]nc2c1C(c1ccccc1OC)C(C#N)=C(N)O2 (stereo not drawn) | 0 | 0 | 0 | 0 | 0 | 0
C[C@H](CO)N1C[C@H](C)[C@@H](CN(C)S(=O)(=O)c2cccs2)Oc2c(NS(=O)(=O)c3ccc(F)cc3)cccc2C1=O | 0 | 0 | 0 | 0 | 0 | 0
C/C(CC(=O)Nc1ccc(N(C)C)cc1)=N\NC(=O)c1ccccc1O | 0 | 0 | 0 | 0 | 0 | 56
Cc1onc(-c2ccccc2Cl)c1C(=O)N1CCC(C(N)=O)CC1 | 0 | 0 | 0 | 0 | 0 | 0
COc1cc(/C=N/Nc2ccc3ccccc3c2)ccc1OC(=O)c1ccco1 | 0 | 51.3 | 0 | 0 | 0 | 0
CCN1CCN(c2oc(/C=C/c3ccccc3)nc2C#N)CC1 | 0 | 0 | 0 | 0 | 0 | 53
COc1ccc(CNC(=O)Nc2nc(C(N)CCc3ccccc3)cs2)cc1 (stereo not drawn) | - | 0 | 0 | 88 | - | 0
CCN(CC)CCNc1ccc(CO)c2oc3cc(Cl)ccc3c(=O)c12 | - | 0 | 0 | 101 | 0 | 0
O=c1cc(-c2ccccc2)[nH]c2nc3ccccc3n12 | 0 | 55 | 0 | 0 | 0 | 0
Cc1ccc(NC(=O)c2ccc(N/N=C/c3cccc(O)c3)c([N+](=O)[O-])c2)cc1 | 78 | 0 | 0 | 67 | 0 | 0
CCCN1CCN(C(=O)Cn2nc(CC)n3c(cc4sccc43)c2=O)CC1 | 0 | 0 | 0 | 0 | 0 | 0
CCn1c(/C=C/Nc2ccccc2)[n+](CC)c2ccc(Cl)cc21 | 0 | 0 | 0 | 0 | 0 | 0
COc1cc(CC(=O)N(C)CC(=O)Nc2cc(C)ccc2C)cc(OC)c1OC | 0 | 0 | 0 | 0 | 0 | 0
CC(C)(C)c1ccc(S(=O)(=O)/N=C2\C=C(NS(=O)(=O)c3ccccc3)C(=O)c3ccccc32)cc1 | 0 | 0 | 0 | 0 | 0 | 0
CC(C)(C)C1CCC(OC(=O)c2cncc(Br)c2)CC1 (stereo not drawn) | 0 | 74 | 0 | 0 | 0 | 71
Cc1cc(C)cc(N=Cc2ccc([N+](=O)[O-])s2)c1 | 0 | 0 | 0 | 51 | 0 | 0
COc1cccc(-c2cc(C(=O)Nc3cccc(O)c3)no2)c1 | 0 | 66 | 0 | 0 | 0 | 0
COc1cc(OCc2ccc(C)cc2)ccc1CNC[C@H]1O[C@@H](n2cnc(C(N)=O)n2)[C@H](O)[C@@H]1O | 0 | 0 | 0 | 0 | 0 | 0
Brc1ccc(OCc2ccccc2)c(CNCc2ccncc2)c1 | 0 | 0 | 0 | 51 | 0 | 52
O=C(Nc1cccc(CNCCc2c[nH]c3ccccc23)c1)c1ccccc1Cl | 0 | 0 | 0 | 0 | 0 | 0
CCN1CCN(c2cc(C)c3cc(NC(=S)N4CC(C)CC(C)C4)ccc3n2)CC1 (stereo not drawn) | 0 | 0 | 0 | 0 | 0 | 54
SMILES | TRPM1 prom inh | TWEAK-Fn14 inh | Shn3 3UTR inh | Peg3 promoter | EBV LMP1 NFkB | TROY NFkB inh
Cc1nn(-c2ccccc2)c(N)c1C1(O)C(=O)Nc2ccccc21 (stereo not drawn) | 0 | 0 | 0 | 0 | 0 | 0
COc1ccc(C(=O)N2CC3(C)CC2CC(C)(C)C3)cc1 (stereo not drawn) | 0 | 0 | 0 | 0 | 0 | 66
O=c1c(-c2ccccc2)c(O)c2cccc3c2n1CCC3 | 0 | 0 | 0 | 0 | 0 | 0
Cc1ccc(-c2nc3cc(C)ccc3o2)cc1 | 0 | 84 | 0 | 0 | 0 | 65
CC(=O)Nc1cccc(-c2ccnc3c2CC(C)(C(=O)Nc2ccc(C(C)C)cc2)O3)c1 (stereo not drawn) | - | 0 | 0 | 52 | - | 0
O=C1/C(=C/c2ccc(O)cc2)CCc2ccc([N+](=O)[O-])cc21 | 0 | 0 | 0 | 0 | 0 | 0
CCOC(=O)C1=C(c2ccccc2)NC(=O)NC1c1ccc(O)c(OCC)c1 (stereo not drawn) | 0 | 0 | 0 | 0 | 0 | 0
Cc1ccc(Nc2nc3nonc3[nH]c2=O)cc1C | 0 | 0 | 0 | 0 | 0 | 0
CCc1nnc(NC(=O)c2nc(Cl)ccc2Cl)s1 | 0 | 0 | 0 | 0 | 0 | 0
Cc1ccc[n+](CC(=O)Nc2cc(C(F)(F)F)ccc2Cl)c1 | 0 | 0 | 0 | 0 | 0 | 0
COc1cc(/C=C/C(=O)N2C(=O)c3cccc(N)c3C2=O)cc(OC)c1OC | 0 | 92 | 0 | 65 | 0 | 0
CCOc1ccc(NC(=S)N2CCC(C(=O)c3ccc(F)cc3)CC2)cc1 | 0 | 0 | 0 | 0 | 0 | 0
Nc1ncnc2c1C(c1ccccc1)c1c(ccc3ccccc13)O2 (stereo not drawn) | 0 | 0 | 0 | 0 | 0 | 57
COc1ccc(/C=N/NC(=O)Nc2cccc3nsnc23)cc1OC | 0 | 62 | 0 | 0 | 0 | 0
CCC(C)(C)NC(=O)C(c1ccc(OC)cc1)N(C(=O)CCC(=O)Nc1cc(C)on1)c1ccccc1OC (stereo not drawn) | 0 | 57.0 | 0 | 0 | 0 | 0
O=C1CCc2cc(S(=O)(=O)Nc3ccc(F)cc3)cc3c2N1CC3 | 0 | 0 | 0 | 0 | 0 | 0
COC(=O)CCn1nnc(-c2ccc(C(C)C)cc2)n1 | 68 | 68 | 0 | 0 | ? | 50
CSCCC(NC(=O)c1ccccc1Br)C(=O)NNC(=O)C1COc2ccccc2O1 (stereo not drawn) | 0 | 0 | 0 | 0 | 0 | 0
O=C(O)c1ccccc1-c1ccc(/C=c2\sc3nc4cc(Br)cnc4n3c2=O)o1 | 0 | 75 | 0 | 0 | 0 | 0
CC(=O)c1ccc(N(CC(=O)NC2CCCCC2)C(=O)c2csnn2)cc1 | 0 | 0 | 0 | 0 | 0 | 0
COc1ccc(OC)c2sc(N3CCc4ccccc4C3)nc12 | 0 | 0 | 0 | 0 | 0 | 0
CCCOc1ccc(CC(=O)NCCc2ccccc2)cc1OC | 0 | 0 | 0 | 0 | 0 | 0
COc1ccc(CNC(=O)Nc2nc(C(N)Cc3ccc(Cl)cc3)cs2)cc1 (stereo not drawn) | - | 0 | 0 | 96 | - | 0
N/C(=N\OC(=O)c1ccccc1Cl)c1cccc([N+](=O)[O-])c1 | 0 | 0 | 0 | 0 | 0 | 0
N#Cc1cccc2c1-c1ccccc1/C2=N/NC(N)=O | 0 | 0 | 0 | 52 | 0 | 0
COc1ccc(N(C(=O)c2ccncc2)S(=O)(=O)c2cccs2)cc1 | 0 | 0 | 0 | 0 | 0 | 0
Cc1cccc(Oc2cc(NC(=O)c3ccccc3)cc([N+](=O)[O-])c2)c1 | 0 | 59 | 87 | 0 | 0 | 57
